Some test systems named below: SNB-75 CNS; SNB-19 CNS; U251 CNS; PC-3 prostate; SK-MEL-5 melanoma; UACC-62 melanoma; LOX IMVI melanoma; SK-MEL-28 melanoma; SK-MEL-2 melanoma; EKVX NSCLC; SN12C renal; UO-31 renal; TK-10 renal; ACHN renal; A498 renal; CCRF-CEM leukemia; MOLT-4 leukemia; SR leukemia; CAKI-1 renal.
What all share (assay): NCI-60 one-dose screen, 48 h (100 = growth as untreated, 0 = no growth, -100 = all killed)
What all share (conditions): 10 µM

About 83,000 compounds went through this panel and 20% of them were active in at least one assay; those are over-represented in the sample as a whole.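 Activity criterion: percent growth below 10, measured after cells in 96-well plates were exposed to a single compound concentration for 48 hours.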 A number with no mark means an inactive call. Activity calls are given as the source filed them.

Regarding `Cc1cc(Cl)nc(N(CCCNc2ccnc3cc(Cl)ccc23)Cc2cccs2)n1`, the growth with SNB-75 CNS is 55.6%; in the experiment with SNB-19 CNS, 42.9%; with U251 CNS, 8.68% (active); with PC-3 prostate it was 10.1%; in the experiment on SK-MEL-5 melanoma, -74.3% (active); with UACC-62 melanoma it was 10%. Moreover, the growth was -1.18% (active) in the experiment on LOX IMVI melanoma; 16.1% in the experiment on SK-MEL-28 melanoma; 16.9% in the experiment with SK-MEL-2 melanoma; 36.4% with EKVX NSCLC; 33% in the experiment on SN12C renal; 5.57% (active) with UO-31 renal. The growth in the experiment on TK-10 renal is 28.4%; with ACHN renal, 25.8%; with A498 renal, 19.6%; with CCRF-CEM leukemia it was 2.62% (active); in the experiment on MOLT-4 leukemia it was -17.6% (active); in the experiment with SR leukemia, -21.3% (active).
Consider `Oc1[nH]c2ccc(Cl)cc2c1/C=c1/ccc2c(c1)N=C(c1cccs1)N=2`, for which the growth is 6.31% (active) with SNB-75 CNS; 62% in the experiment on SNB-19 CNS; 61.3% with U251 CNS; 62.5% with PC-3 prostate; 52.8% with SK-MEL-5 melanoma; 53.6% with UACC-62 melanoma. Further, the growth in the experiment with LOX IMVI melanoma is 42.5%; with SK-MEL-28 melanoma it was 71.1%; in the experiment with SK-MEL-2 melanoma, 73.5%; with EKVX NSCLC, 66.3%; in the experiment with SN12C renal, 54.9%; with UO-31 renal, 72.7%. For the same molecule, the growth with TK-10 renal was 81.5%; with ACHN renal, 58%; in the experiment with CAKI-1 renal, 52.6%; with A498 renal, 44.6%; with CCRF-CEM leukemia, 31.9%; with MOLT-4 leukemia, 42.3%. Besides, in the experiment with SR leukemia, the growth is 37%.
Take `O=C(CCCCCCC(=O)Nc1cccnc1)NO`: the growth in the experiment with SNB-75 CNS is -13.5% (active); in the experiment with SNB-19 CNS it was 68.1%; in the experiment with U251 CNS, 42.2%; in the experiment with PC-3 prostate it was 26.3%; in the experiment with SK-MEL-5 melanoma, 15.3%; in the experiment on UACC-62 melanoma, 25.3%. In addition, the growth with LOX IMVI melanoma was 62.4%; in the experiment on SK-MEL-2 melanoma, 28.8%; in the experiment on EKVX NSCLC, 96.7%; in the experiment on SN12C renal, 71.2%; in the experiment with UO-31 renal it was 30.3%; in the experiment with TK-10 renal, 41%. Also, the growth is 65.7% in the experiment on ACHN renal; 46.6% in the experiment on CAKI-1 renal; 42.9% in the experiment with A498 renal; 2% (active) in the experiment with CCRF-CEM leukemia; 16.9% in the experiment on MOLT-4 leukemia; 28.6% in the experiment with SR leukemia.
As for `COC(=O)c1ccc(=O)oc1`, the growth with SNB-75 CNS was 91.1%; in the experiment on SNB-19 CNS, 103%; with U251 CNS it was 97.4%; in the experiment with PC-3 prostate, 91.5%; with SK-MEL-5 melanoma, 103%; in the experiment with UACC-62 melanoma, 93.6%. Besides, the growth with LOX IMVI melanoma was 98.4%; with SK-MEL-2 melanoma, 91.9%; in the experiment on EKVX NSCLC it was 98.6%; in the experiment on SN12C renal it was 85.8%; with UO-31 renal, 75.7%; with TK-10 renal it was 103%. The growth with ACHN renal is 98.9%; in the experiment with CAKI-1 renal it was 101%; with CCRF-CEM leukemia, 101%; with MOLT-4 leukemia, 94%; in the experiment on SR leukemia, 89.2%.
`O=C(Nc1ccncc1)C(=O)c1cn(S(=O)(=O)c2cccc(Cl)c2)c2ccccc12`: the growth is 85.3% in the experiment with SNB-75 CNS; 89.8% with SNB-19 CNS; 72.4% with PC-3 prostate; 51.7% in the experiment on SK-MEL-5 melanoma; 61.2% in the experiment on UACC-62 melanoma; 44.6% with LOX IMVI melanoma. Moreover, the growth is 86.5% in the experiment on SK-MEL-28 melanoma; 57.7% in the experiment with SK-MEL-2 melanoma; 52.3% with EKVX NSCLC; 75.5% with SN12C renal; 57.7% in the experiment on UO-31 renal; 87.6% with TK-10 renal. Also, the growth with ACHN renal was 82.8%; with CAKI-1 renal, 63.8%; with A498 renal it was 69.4%; in the experiment with CCRF-CEM leukemia it was 72.4%; with MOLT-4 leukemia it was 53.1%; in the experiment with SR leukemia it was 12%.
`COc1cc(CNc2ccccc2C(=O)N2CCN(C(=O)c3cc(-c4cc(OC)c(OC)c(OC)c4)n4nc(-c5ccccc5)cc4n3)CC2)cc(OC)c1OC`: the growth was 33.5% with SNB-75 CNS; 64.1% in the experiment on SNB-19 CNS; 35.2% in the experiment with U251 CNS; 26.9% with PC-3 prostate; 16.5% in the experiment on SK-MEL-5 melanoma; 27% with UACC-62 melanoma. Besides, the growth in the experiment with LOX IMVI melanoma was 35.7%; with SK-MEL-28 melanoma, 53%; with SK-MEL-2 melanoma it was -0.722% (active); in the experiment with EKVX NSCLC, 63.6%; in the experiment on SN12C renal, 79.4%; in the experiment on UO-31 renal, 19.1%. Besides, the growth in the experiment on TK-10 renal was 52.1%; in the experiment with ACHN renal, 51.8%; with CAKI-1 renal, 18.9%; in the experiment on A498 renal, -5.33% (active); in the experiment on CCRF-CEM leukemia, 58.8%; in the experiment with MOLT-4 leukemia, 68%. In addition, the growth in the experiment with SR leukemia was 8.84% (active).
For `O=C(Nc1cccc(-n2cc(-c3ccncc3)c(-c3cc(O)cc(Cl)c3)n2)c1)c1cc(C(F)(F)F)cc(C(F)(F)F)c1`, the growth in the experiment on SNB-75 CNS was 52.7%; in the experiment on SNB-19 CNS, 63.1%; with U251 CNS, 37.2%; in the experiment on PC-3 prostate, 21.7%; in the experiment with SK-MEL-5 melanoma, 64.5%; in the experiment on UACC-62 melanoma, 69.3%. Besides, the growth in the experiment with LOX IMVI melanoma is 10.5%; in the experiment on SK-MEL-28 melanoma, 63.6%; with SK-MEL-2 melanoma it was 57.8%; with SN12C renal, 50.3%; in the experiment with UO-31 renal, 49.1%; with TK-10 renal it was 73%. In addition, the growth with ACHN renal was 37.7%; in the experiment on CAKI-1 renal it was 58.5%; in the experiment on A498 renal, 40.3%; in the experiment with CCRF-CEM leukemia, 26.9%; with MOLT-4 leukemia it was 19.5%; in the experiment with SR leukemia, 3.15% (active).

The values are drawn from PubChem BioAssay (NCI).
